Experimental data published in the supplement of paper PMC6555819.

Legend:
Experiment in all cases: PBM binding z-score (relative to random genomic background probes); higher = stronger binding; sequences stand for … in GC…GCGATTGACAGCGTAGAATGAAGG
[1] = system: RARb homodimer (NR concentration 270 nM)
Summary of the method: (§1)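 Binding z-scores take random background probes as their reference. They come from custom Agilent 4×180K protein-binding microarrays incubated 1 h with ligand-free nuclear receptor dimers, with antibodies against each partner (one per run) detecting binding. Scanned fluorescence was regression-normalized.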

[2] = system: RARg:RXRa (NR concentration 270 nM, RXRa partner concentration 90 nM)
Summary of the method: as §1

[3] = system: RARg homodimer (NR concentration 270 nM)
Summary of the method: as §1

[4] = system: RXRa DBDmut IVT, anti-RXR (DBD mutation: RXRa K156A/R161A, NR concentration 90 nM)
Summary of the method: as §1

[5] = system: RXRa homodimer (NR concentration 180 nM)
Summary of the method: as §1

[6] = system: THRa:RXRa (NR concentration 90 nM, RXRa partner concentration 90 nM)
Summary of the method: as §1

[7] = system: THRa homodimer (NR concentration 90 nM)
Summary of the method: as §1

[8] = system: VDR:RXRa (NR concentration 270 nM, RXRa partner concentration 90 nM)
Summary of the method: as §1

[9] = system: VDR homodimer (NR concentration 270 nM)
Summary of the method: as §1

Sequence | PBM binding z-score [1] | PBM binding z-score [2] | PBM binding z-score [3] | PBM binding z-score [4] | PBM binding z-score [5] | PBM binding z-score [6] | PBM binding z-score [7] | PBM binding z-score [8] | PBM binding z-score [9]
CCTCGGAGGACAGAGGGTCAGAGCTGTCCGCTTT | 2.47 | 2.45 | 2.4 | -0.382 | 1.6 | 1.69 | -0.314 | 0.544 | -0.0777
ATATGTCGGTTATCGGGTCATTCAGTTTGCGCAT | 2.64 | 2.72 | 2.04 | 1.42 | 2.51 | 3.14 | 2.54 | 4.84 | 3.21
CCTATTAGTTGACAATAAGGGCAACCGAAGCTCG | 1.52 | 1.04 | 0.963 | 0.782 | 0.644 | 1.8 | 0.906 | 1.09 | 0.927
TCTAGCAGGCCAGACGGTCACTCAAGAGGTACGG | 1.12 | 0.224 | 0.8 | -0.226 | 0.291 | -0.447 | -0.799 | -0.346 | -1.01
GGAACGAGGGCAAAGTTGATAGCTTCTGTCGACG | 1.06 | 1.82 | 1.32 | 2.55 | 1.72 | 1.13 | -0.251 | 1.09 | 1.22
GCTAGTTGGTCAGTAAAAGTTCACACACCGGTCG | 3.69 | 3.04 | 2.42 | 1.07 | 1.82 | 1.46 | 0.436 | 2.55 | 2.91
TAGCCTAGGTCATCGGCCAGTATACCACGCGAAC | 2.9 | 4.27 | 4.72 | 1.02 | 3.08 | 2.76 | 1.11 | 2.15 | 0.802
CGAACTAGGTCATCCAGGACAGTGGATACATTGA | 3.05 | 4.08 | 4.8 | 2.01 | 2.9 | 3.74 | 1.96 | 4.5 | 2.06
TTACCATGGTGAAGGTCGTTGATCCCTCTGTAGA | 0.835 | 0.184 | -0.00813 | -0.163 | 1.07 | 0.611 | -0.36 | 0.949 | 0.502
TAGCCTAGGTCATGCGGGCCAGTAAAGTGTCGGC | 2.88 | 3.9 | 4.1 | 1.04 | 2.94 | 2.98 | 0.78 | 2.75 | 0.405
AGGCAAAGTTCACTAGGTAACGTAAGATTCAGCT | 3.64 | 4.78 | 5.51 | 4.22 | 3.75 | 2.15 | 0.37 | 3.88 | 4.15
TCATATAGGTAAATGCTAGGTCAAAGTCCGATCT | 2.75 | 2.52 | 1.58 | 1.72 | 2 | 2.96 | 1.76 | 2.15 | 1.35
ACTTCCGGGTCAACGAGGTTATAGCACGCGTATA | 3.44 | 5.17 | 4.74 | 2.62 | 5.76 | 4.34 | 2.68 | 7.62 | 4.34
AGTCAAAGTTCACTAGGTAACGTGAGATTCAGCT | 3.59 | 4.82 | 5.55 | 3.83 | 3.61 | 1.87 | 0.0345 | 3.88 | 3.17
CCAGACAGGTTAGAAGGTAACTCAGCCTCGATTA | 0.786 | 0.637 | 0.641 | 0.0628 | 0.699 | 0.493 | 0.212 | 0.114 | 0.658
CCGACTGGGGCATATGGTTACCATAAGCCAGCCC | -0.243 | -0.00585 | 0.046 | -0.59 | 0.109 | -1.07 | -0.688 | -0.695 | -0.752
CAGCCTAGGTCAGTGCCAGTATAGGAGGAACGTT | 2.5 | 2.55 | 3.53 | 0.655 | 0.856 | 1.44 | 0.501 | -0.0475 | -0.0639
TCTATTAGTTGATTAGGACAACCGAAACAGCGGA | 0.549 | 0.758 | 0.926 | 1.39 | 0.79 | 1.84 | 1.63 | 1.12 | 1.03
GCTAGCAGGCCATTTGGGTCAATCAATGACGGGC | 1.62 | 0.878 | 1.21 | 0.0646 | 0.805 | 1.87 | 0.12 | 0.778 | -0.0302
AATACAGGGTCACTCGGCCAGAGTAGGTACGAAT | 3.24 | 5.28 | 5.06 | 3.27 | 5.63 | 3.4 | 0.907 | 4.3 | 2.84
ATATGTAGGCTACATCCGGGTCATTCAGGCTATG | 2.14 | 1.7 | 1.22 | 0.518 | 1.95 | 2.91 | 2.14 | 2.92 | 2.15
TATATTAGTTGAAGGGCAACCGACGAGTCCGTTT | 1.37 | 0.983 | 1.22 | 0.547 | 0.884 | 0.415 | -0.0239 | 0.939 | 1.91
GGGACGAGGGCAAAGTTGATAGCATCTGTCGACG | 1.44 | 2.17 | 1.98 | 2.35 | 1.9 | 1.52 | 0.0608 | 1.47 | 1.85
CGTACAAGGTCAGAGAGGTCAGTGAATGCCGAGT | 5.31 | 6.28 | 7.24 | 3.52 | 5.95 | 4.23 | 2.64 | 7.46 | 6

Sequence | PBM binding z-score [1] | PBM binding z-score [2] | PBM binding z-score [3] | PBM binding z-score [4] | PBM binding z-score [5] | PBM binding z-score [6] | PBM binding z-score [7] | PBM binding z-score [8] | PBM binding z-score [9]
GATACAGGTTCAAGGCCAGAGTACGCGTATTGAT | 1.44 | 1.82 | 1.3 | 3.5 | 2.13 | 1.55 | 0.144 | 3.41 | 3.82
CCGTACGGGTCACTCCAGGTTATAGCATCGGAGT | 3.26 | 4.74 | 4.74 | 1.62 | 5.04 | 5.05 | 0.303 | 4.39 | 1.37
TCTGCTAGGACAACGATGGTCAGCTAATCTGCTA | -0.669 | -0.181 | 0.34 | 0.112 | -0.495 | 0.316 | -0.704 | -0.784 | -0.943
TCGAGTAGTTTAGGGGCATTCAGAATGGCGTCGA | 0.436 | 0.014 | -0.0825 | 0.68 | 0.467 | 1.33 | 0.108 | 0.605 | 1.55
GATACAGGGTCACGGCCAGAGTACGCGTATTGAT | 3.98 | 6.54 | 6.18 | 2.92 | 7.78 | 4.17 | 2.03 | 5.4 | 3.26
CCTACTGGGCCAAGGTCAGTGATCAGTCAAAGCA | 2.89 | 2.37 | 2.48 | -0.721 | 1.4 | 2.31 | 1.15 | 0.692 | 0.568
CGAACTAGGTGAAGGACAGTGAATCTCCGCACGC | 0.454 | 0.04 | 0.23 | -0.281 | 0.265 | 0.232 | -0.201 | -0.403 | -0.373
GCTAGCAGGCCATTTGGGTCACTCAGTGACGGGC | 1.63 | 0.822 | 1.04 | 0.0208 | 0.754 | 1.9 | 0.383 | 0.711 | 0.166
TCGAGTAGGTTAGTCGGGGCATTGAGCCAACATA | 0.349 | -0.11 | 0.0255 | 0.159 | -0.18 | 1 | -0.457 | 1.89 | -0.0737
ATTAGCAGGCCAAGTTTGGGTCACTCAAACAAAG | 2.04 | 2.39 | 1.91 | 0.00898 | 0.882 | 2.69 | 0.986 | 0.833 | 0.34
CGTCCAAGCTCAAGGTCAGTGAAAGAGACTCGAA | 3.16 | 2.55 | 3.24 | 0.755 | 1.81 | 2.87 | 1.83 | 1.18 | 1.18
CCTATTGGTTGACCATAAGGGCAACCGAAGCTCG | 1.47 | 0.997 | 0.631 | -0.724 | 0.512 | 1.62 | 0.504 | -0.0561 | -0.166
CCGACTGAGGCATAAGGTTACCATAAGCCAGCCC | 1.13 | 0.506 | 0.395 | 0.281 | 0.885 | 2.07 | 1.53 | 0.114 | 0.195
TCGAGTAGGTTAGTCGCGGCATTCAGCCAACATA | -0.376 | -0.336 | -0.495 | -0.209 | -0.0361 | -0.287 | -1.14 | -0.415 | -0.682
GGAACGAGGGCATTCGAGTGGATAGCATGGCGAT | 0.402 | 0.904 | 1.23 | 2.83 | 0.651 | 1.69 | -0.704 | 1.32 | 1.87
CCTTTCGGGTCAAGGTTATAGCACGGGTGGTACG | 3.76 | 5.07 | 5.07 | 2.03 | 5.56 | 3.97 | 3.16 | 3.79 | 1.97
GCATATAGGTAATACGAGGTGAAAGTCCGATTGT | 0.883 | 0.378 | 0.419 | 0.527 | 0.781 | 4.46 | 1.41 | 0.598 | -0.0522
GTTACAGGGTCAGCTAGAGGCCAGAGTATGGAAA | 3.54 | 6.82 | 5.21 | 1.4 | 4.47 | 3.11 | 0.599 | 3.39 | 1.01
TCATATAGGTAAAGGTGGAAGTCGAACGATATGA | 0.0636 | 0.544 | 0.404 | 1.02 | 0.958 | -0.14 | -0.387 | 0.368 | 0.109
TAGCCTAGGTCATTGGGCCAGTCTAGTACGCATC | 2.48 | 3.76 | 3.79 | 1.52 | 2.52 | 2.67 | 0.501 | 1.98 | 0.896
CGTCCAAGGTCTTAGGAGGTCAGTGAAGACAGAT | 3.12 | 2.51 | 2.68 | 0.709 | 2.01 | 4.13 | 1.15 | 2.89 | 1.33
AGTCAAAGTTCAGGAGGAGGTAACGTAAAGCACG | 3.59 | 5.4 | 4.92 | 3.04 | 3.26 | 2.88 | 0.548 | 2.89 | 2.16
ACTAGTTGGTCAGCTGAGGTCACCCACAATTCGG | 4.38 | 4.14 | 4.02 | 1.19 | 3.69 | 4.97 | 5.19 | 4.46 | 3.57
CGAACTAGGTCAAGGACAGTGATTCTCCGCACGC | 3.36 | 3.83 | 4.62 | 1.49 | 2.77 | 3.42 | 2.19 | 1.48 | 0.466
